A short description of the assay: Cell Proliferation Assay against the TMD8 Cell Line (AID 651645).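 Also: cells exposed to compound for 48 h before reading.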 The conditions noted are these: TMD8 DLBCL cell line proliferation/viability; at 46.1 µM (top of the series) unless noted. The method in brief: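 TMD8 cells, 500/well in RPMI with 5% FBS, dosed immediately and grown 48 h at 37 C, 5% CO2. CellTiter-Glo luminescence normalised to DMSO 100% and 9.2 uM bortezomib (final) 0%.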
As for `OCCC#Cc1nc(-c2ccc(F)cc2)c(-c2ccncc2)n1CCCc1ccccc1`, the viability (% of control) came out at 67.4%.

Consider `CCC(C)(C)C(=O)O[C@H]1C[C@@H](C)C=C2C=C[C@H](C)[C@H](CC[C@@H]3C[C@@H](O)CC(=O)O3)[C@H]21`, for which the viability (% of control) came out at 80.7% [at 15.4 µM]. Then `Cc1cc([C@@H](C)Nc2ccccc2C(=O)O)c2nc(N3CCOCC3)cc(=O)n2c1`, with 14.9%; and `COc1cc2nccc(Oc3ccc(NC(=O)NC4CC4)c(Cl)c3)c2cc1C(N)=O`, with 30.4%; and `COc1cc(F)c(F)c(Nc2ccc(I)cc2F)c1NS(=O)(=O)C1(C[C@H](O)CO)CC1`, with 69.3%.

`C[C@]1(c2nc3c(C(N)=O)cccc3[nH]2)CCCN1`: the viability (% of control) was found to be 57.1%.

`CCCn1c(=O)c2[nH]c(C34CC5CC3C[C@@H](C5)C4)nc2n(CCC)c1=O`: the viability (% of control) turned out to be 30.5%. In the case of `C/C(=C\C(=O)Nc1ccccc1C(=O)O)c1ccc2ccccc2c1` it was 53.7%.

As for `CC[C@H](Nc1ncnc2nc[nH]c12)c1nc2cccc(F)c2c(=O)n1-c1ccccc1`, the viability (% of control) was found to be 19.3%. `COc1ccc(COc2cc3oc(=O)c4cc(C(C)O)ccc4c3cc2OC)cc1` (stereo not given): the viability (% of control) is 57.4%. Then `CC(C)(C)OC(=O)CN(Cc1ccc(Cl)cc1)Cc1ccc([N+](=O)[O-])s1`, with 7.07%. Then `O=C(Nc1cccnc1)N1CCC(Cc2cccc(Oc3ccc(C(F)(F)F)cn3)c2)CC1`, with 36.7%; and `CCn1c(-c2nonc2N)nc2c(C#CC(C)(C)O)ncc(OC[C@H]3CCCNC3)c21`, with 22.8%. Then `CN(C)C(=O)c1ccc(S(=O)(=O)c2ccc(NC(=O)[C@@](C)(O)C(F)(F)F)c(Cl)c2)cc1`, with 73%; and `Cc1c(CCOc2ccc(C(=O)O)cc2)c2cc(Cl)ccc2n1C(c1ccccc1)c1ccccc1`, with 79.3%.

Source of the values: PubChem BioAssay (NCATS).
